Screening results as filed in PubChem.
Compounds with a hit are over-represented: about 11% of the library has one in this group of screens.
Pf growth 96h = Primary qHTS for delayed death inhibitors of the malarial parasite plastid, 96 hour incubation. P. falciparum luciferase reporter growth, 96 h. Potency, µM (series often up to 28.7 µM), most hits filed as inhibitors. 6.9% of 320,000 active
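Compounds incubated with erythrocytes infected by luciferase-expressing P. falciparum (2% hematocrit, 0.05% parasitemia final) for 96 hours, 37 C in 5% CO2. Growth inhibition scored as decreased luciferase luminescence.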
Pf growth 48h = Primary qHTS for delayed death inhibitors of the malarial parasite plastid, 48 hour incubation | AID 504832, 2011 | Potency, µM (titrated, usually from 28.7 µM), usual class: inhibitors | P. falciparum luciferase growth in erythrocytes, 48 h | 5.9% of 310,000 active
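Erythrocytes infected with P. falciparum carrying an integrated firefly luciferase reporter (2% hematocrit, 0.1% parasitemia final) were exposed to compounds in RPMI 1640 with 0.5% Albumax at 37 C, 5% CO2. Growth inhibition was scored as reduced luminescence.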
HCV inhibitor = qHTS Assay for Inhibitors of Hepatitis C Virus (HCV) | Huh7.5.1 HCVcc-Cre infection, luciferase reporter, 44 h | Potency, µM (doses to about 41.8 µM), most hits filed as inhibitors | 3.4% of 340,000 active
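Antiviral activity was scored by luciferase reporter output from cells infected with HCVcc-Cre (~0.5 moi) in presence of compound, 44 h infection period, cells seeded 1,000/well 4 h prior.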
AMA1-RON2 inh = qHTS for Inhibitors of AMA1-RON; Towards Development of Antimalarial Drug Lead: Primary Screen. AlphaScreen AMA1-biotinylated RON2 peptide binding. Potency, µM (titrated, usually from 58.2 µM), usual class: inhibitors. 0.2% of 360,000 active. AID 720542, 2013; further: nearly all actives have a fitted effect of over 45% in size
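AMA1 (3D7) with his tag at 25 nM final met compounds first, then biotinylated RON2 peptide at 25 nM; detection used donor plus acceptor beads, 10 µg/mL apiece, read by AlphaScreen after 30 min at room temperature.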
Large screens that a line does not name were inactive; ! = not confirmed by another sample. The call rests on the fitted dose curve; in most records, active means well fitted curve in the direction sought with a large enough effect; inconclusive means small, poorly fitted or top-dose-only effect, or another doubt; inactive means no such curve, though single readings can be large; an effect the other way counts as inactive or inconclusive.

CN1CCN(Cc2cccc(Oc3ccccc3)c2)CC1	Pf growth 96h inconclusive (no result: Pf growth 48h)
CCn1c2ccccc2c2cc([N+](=O)[O-])ccc21	Pf growth 48h inconclusive, HCV inhibitor inconclusive
Cc1cccc2cc(C#N)c(N3CCN(C)CC3)nc12	HCV inhibitor 10µM
CCN(CC)S(=O)(=O)c1ccc(NC(=O)CN(c2ccc(OC)cc2OC)S(C)(=O)=O)cc1	Pf growth 48h 9.3µM
CC(C)(C)c1cc(NC(=O)C2(C)CCN2C(=O)C2(c3ccccc3)CC2)no1 (centres undefined)	none (no result: Pf growth 96h, Pf growth 48h, HCV inhibitor)
CCCOc1ccc2[nH]cc(C(=O)O)c(=O)c2c1	Pf growth 96h 15µM
O=C(NC12CC3CC(CC(C3)C1)C2)c1ccc(N2CCNCC2)c([N+](=O)[O-])c1	Pf growth 96h inconclusive, Pf growth 48h 5.2µM, HCV inhibitor inconclusive
CCOC(=O)C1CCN(c2nc(-c3ccc(C)cc3)nc3ccccc23)CC1	Pf growth 96h inconclusive, Pf growth 48h inconclusive, HCV inhibitor inconclusive
CCOC(=O)CCCCC(=O)c1[nH]c(=O)[nH]c1Cn1cnc2ccccc21	AMA1-RON2 inh 38µM (no result: Pf growth 96h)
CC1=CCC2COC(c3ccc[n+](Cc4ccccc4)c3)C1C2 (centres undefined)	Pf growth 48h 1.5µM
CN(C)c1ccc(C(=C2C=CC(=[N+](C)C)C=C2)c2c(O)c(S(=O)(=O)[O-])cc3cc(S(=O)(=O)O)ccc23)cc1	Pf growth 96h 6µM, Pf growth 48h inconclusive (no result: HCV inhibitor, AMA1-RON2 inh)
COC(=O)c1ccc(Oc2nc(C(N)=O)cc(-c3ccccc3)n2)cc1	none (no result: Pf growth 48h)
COc1cc(NC(=O)CSc2nnc(-c3ccncc3)o2)cc(OC)c1OC	Pf growth 96h inconclusive
O=C(COC(=O)C1CC2C=CC1C2)NCc1ccco1 (centres undefined)	none
CCCCOc1ccc(CN2CCN(CCO)CC2)cc1	none (no result: Pf growth 96h)
COc1ccc([N+](=O)[O-])cc1N(CC(=O)NCCC1=CCCCC1)S(C)(=O)=O	none
CCCCOc1ccc(C(=O)Nc2ccncc2)cc1	Pf growth 48h inconclusive, HCV inhibitor 8.9µM
COc1cc(/C=N/NC(=O)c2cc3ccccc3[nH]2)ccc1O	Pf growth 96h inconclusive, Pf growth 48h inconclusive
CCOCCCNC(=O)c1c[nH]c2ccc(OCC)cc2c1=O	Pf growth 48h 2.3µM
CCc1ccc(/C=C/c2c[nH]c3ccccc23)[n+](CC)c1	Pf growth 96h 0.0738µM, Pf growth 48h 0.208µM, HCV inhibitor inconclusive
C=CCOc1ccc(/C=N/NC(=O)c2cc3c(OC)cc(OC)cc3[nH]2)cc1	Pf growth 96h 2.3µM, Pf growth 48h 3.3µM, HCV inhibitor inconclusive
Cc1ccc(/C=N/NC(=O)c2cccc(S(=O)(=O)N3CCOCC3)c2)o1	none
Cc1cc(OCC(=O)NCC(O)c2ccccc2)c2c3c(c(=O)oc2c1)CCC3 (centres undefined)	Pf growth 48h inconclusive
O=C(CSc1nnc(-c2cccnc2)n1-c1ccc(SC(F)F)cc1)N1CCCc2ccccc21	Pf growth 96h 10.4µM, Pf growth 48h inconclusive
COC(=O)c1c(C)n(-c2ccccc2)c2ccc(O)cc12	Pf growth 48h inconclusive, HCV inhibitor inconclusive (no result: Pf growth 96h)
COc1cccc(/C=C2\SC(=O)N(CC(=O)NC3CCS(=O)(=O)C3)C2=O)c1 (centres undefined)	Pf growth 96h inconclusive, Pf growth 48h inconclusive
CCCCN1C(=O)C(O)(CC(=O)c2c(C)coc2C)c2ccccc21 (centres undefined)	Pf growth 48h inconclusive
CCOc1cc(S(=O)(=O)N(CC)CC)c(OCC)cc1-n1cnnn1	none
NC(N)=Nc1nc(CSCC/C(N)=N/S(N)(=O)=O)cs1	Pf growth 96h 4.3µM!
COc1c2c(c(OC)c3ccccc13)[C@@]1(OC2)O[C@H](CCO)C[C@H](O)[C@H]1O	none (no result: Pf growth 96h, Pf growth 48h, HCV inhibitor)
CCOC(=O)C1CN(S(=O)(=O)c2ccc(OC)cc2)c2cc(S(=O)(=O)CC)ccc2O1 (centres undefined)	Pf growth 96h inconclusive, Pf growth 48h inconclusive
CCOc1ccccc1CNC(=O)c1cc2oc3ccccc3c2n1C	Pf growth 48h inconclusive, HCV inhibitor inconclusive (no result: Pf growth 96h)
Cc1cc(C(=O)Nc2ccc(Nc3ccccc3)cc2)ccc1[N+](=O)[O-]	Pf growth 96h 12µM, HCV inhibitor 11µM, AMA1-RON2 inh inconclusive
CC(C)CNC(=S)N1CCN(C(c2ccccc2)c2ccccc2)CC1	Pf growth 96h 2.1µM, Pf growth 48h inconclusive
CCCc1nc2ccc(NC(=O)c3cccs3)cc2c(=O)n1Cc1ccc(Cl)cc1	Pf growth 48h 0.465µM, HCV inhibitor inconclusive
COc1ccc(C2C(C(C)=O)=C(C)N=c3s/c(=C\c4cc(C)n(C)c4C)c(=O)n32)c(OC)c1 (centres undefined)	Pf growth 96h 8.3µM, Pf growth 48h 9.3µM
